Test results from the supplement of paper PMC5919970.
Counter-ions that a name gives are not always drawn. Over roughly 2,000 compounds, “fractional viability relative to vehicle” has its median near 0.91; the lowest 2% begin near 0.045. This excerpt belongs to a sample that is enriched for the lowest values.

Test system: TYKNU
Experiment: fractional viability relative to vehicle; TYKNU is a high-grade serous ovarian cancer line; higher = less growth inhibition
Details: 72 h
Summary of the method: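 TYKNU control cells or lentiCRISPRv2 knockout derivatives were plated at 500 cells per well in duplicate into drug-stamped 384-well plates holding a ~2100-compound library at 2 or 10 μM. Culture was in RPMI 1640 with 10% FBS at 37 °C in 5% CO2, with 72 h of drug treatment. Viability was measured by Cell Titer Glo luminescence, and the averaged duplicate treatment wells were normalised to duplicate control wells at the same plate position.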

[1] = 2uM, genotype: DNM1L knockout (sgDNM1L #1)
[2] = 2uM, genotype: sgCTRLA1 (non-targeting control)
[3] = 10uM, genotype: DNM1L knockout (sgDNM1L #1)
[4] = 10uM, genotype: sgCTRLA1 (non-targeting control)

| Compound | fractional viability [1] | fractional viability [2] | fractional viability [3] | fractional viability [4] |
| --- | --- | --- | --- | --- |
| Cc1cccc(C(C)c2c[nH]cn2)c1C (stereo not drawn) [Medetomidine HCl] | 1.09 | 1.09 | 0.755 | 1.03 |
| O=[N+]([O-])c1ncc[nH]1 [Azomycin] | 0.753 | 1.09 | 0.757 | 0.975 |
| CC[C@H](C)[C@@H]([C@@H](CC(=O)N1CCC[C@H]1[C@H](OC)[C@@H](C)C(=O)N[C@H](C)[C@@H](O)c1ccccc1)OC)N(C)C(=O)[C@@H](NC(=O)[C@@H](NC)C(C)C)C(C)C [Monomethyl auristatin E (MMAE)] | 0.0977 | 0.0889 | 0.0769 | 0.0612 |
| Cc1cccc([C@H](C)c2c[nH]cn2)c1C [Dexmedetomidine] | 1.06 | 1.23 | 0.8 | 1.05 |
| CCCCCCCCCCCCCCCC[n+]1ccccc1 [Cetylpyridinium Chloride] | 0.216 | 0.196 | 0.0152 | 0.0105 |
| Cc1ccccc1-n1c(Cn2ncc3c(N)ncnc32)nc2cccc(C)c2c1=O | 0.87 | 1.14 | 0.731 | 1.15 |
| CCc1c(C(=O)C(N)=O)c2c(OCC(=O)O)cccc2n1Cc1ccccc1 | 1.09 | 1.02 | 0.94 | 0.973 |
| Cn1cc(C2=C(c3cn(C4CCN(Cc5ccccn5)CC4)c4ccccc34)C(=O)NC2=O)c2ccccc21 | 0.952 | 0.961 | 0.948 | 0.916 |
| Cc1cc(C(C#N)c2ccc(Cl)cc2)c(Cl)cc1NC(=O)c1cc(I)cc(I)c1O (stereo not drawn) [Closantel] | 1.13 | 1.17 | 0.948 | 1.1 |
| Cc1cc(C(C#N)c2ccc(Cl)cc2)c(Cl)cc1NC(=O)c1cc(I)cc(I)c1O (stereo not drawn) [Closantel Sodium] | 0.98 | 1.19 | 0.879 | 0.97 |
| COc1ccc(C[C@H]2NC[C@H](O)[C@H]2OC(C)=O)cc1 [Anisomycin] | 0.109 | 0.0785 | 0.118 | 0.0319 |
| COc1cc(C)[nH]c(=O)c1CNC(=O)c1c(C)n([C@H](C)C2CCOCC2)c2ccccc12 | 0.85 | 0.972 | 0.755 | 0.698 |
| CCc1cc2c(s1)-n1c(C)nnc1CN=C2c1ccccc1Cl [Etizolam] | 0.778 | 1 | 0.707 | 0.96 |
| CC(C)(C)[C@]1(O)CC2OC(=O)CC23C(=O)OC2OC(=O)[C@H](O)C231 (stereo partly drawn) [Bilobalide] | 0.854 | 1.09 | 0.975 | 1.11 |
| O=C1CCC[C@@H]2[C@H]3CCCN4CCC[C@@H](CN12)[C@@H]34 [(+)-Matrine] | 0.865 | 1.03 | 0.795 | 1 |
| COc1cc([C@@H]2c3cc4c(cc3[C@H](O)[C@H]3COC(=O)[C@@H]23)OCO4)cc(OC)c1OC [Picropodophyllin (PPP)] | 0.139 | 0.142 | 0.121 | 0.0713 |
| O=C(NCC1CCOCC1)c1cnc(Nc2ccc(Cl)cc2Cl)nc1C(F)(F)F | 1.03 | 1.32 | 0.768 | 1.19 |
